rTrxR1 inhibitor: rat TrxR1 inhibition. actives 1% (n = 390,000). AID 588453. recombinant rTrxR1, NADPH fluorescence consumption, selenite substrate. Potency, µM (titrated, usually from 114 µM), usual class: inhibitors. O89049; also: nearly all actives have a fitted effect of over 65% in size
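Rat TrxR1 (90 nM in the dispensed reagent) was pre-reduced with 400 uM NADPH for 5 min at room temperature, then incubated with compound for 15 min. After 400 uM selenite was added, NADPH fluorescence (Ex 340/Em 450 nm) was followed for 8 min.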
GALK inhibitor: blocks human galactokinase activity; P51570; Purified GALK, Kinase-Glo residual ATP luminescence; Potency, µM (top dose mostly 57.5 µM), most hits filed as inhibitors; actives 0.007% (n = 270,000); AID 1868
Target sequence (P51570 whole entry, looked up): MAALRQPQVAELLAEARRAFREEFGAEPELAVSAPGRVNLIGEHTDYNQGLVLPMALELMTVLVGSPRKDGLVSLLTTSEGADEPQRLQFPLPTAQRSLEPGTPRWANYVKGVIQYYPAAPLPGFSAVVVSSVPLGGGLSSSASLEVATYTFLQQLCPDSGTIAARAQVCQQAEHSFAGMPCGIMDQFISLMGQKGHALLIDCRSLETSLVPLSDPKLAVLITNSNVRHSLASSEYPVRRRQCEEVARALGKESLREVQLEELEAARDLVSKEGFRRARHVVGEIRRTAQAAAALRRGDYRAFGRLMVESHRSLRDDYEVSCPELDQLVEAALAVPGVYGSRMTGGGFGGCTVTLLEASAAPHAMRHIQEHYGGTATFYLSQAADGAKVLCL
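ATP-depletion format; final 35 uM ATP, 100 uM D-galactose, 5 nM enzyme; pH 8.0 HEPES/Mg2+ buffer; 60 min RT; luminescence read 10 min after detection reagent.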
USP1-UAF1 inh: blocks the human USP1/UAF1 deubiquitinase complex; recombinant USP1/UAF1, Ub-Rhodamine cleavage fluorescence; Potency, µM (doses to about 57.1 µM), most hits filed as inhibitors; actives 0.23% (n = 390,000); O94782; also: nearly all actives have a fitted effect of over 60% in size
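In this screen, compounds sit with the deubiquitinase complex (1nM) for 15 min at room temperature before Ub-Rho is added at 150nM final. Fluorescence rise is then followed for 6 reads every 60 seconds.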
TrxR1 substrate: is turned over as a substrate by rat TrxR1; O89049; Potency, µM (top dose mostly 114 µM); purified TrxR1 substrate turnover, NADPH consumption readout; actives 0.01% (n = 390,000); also: nearly all actives have a fitted effect of over 50% in size
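Rat TrxR1, dispensed at 90 nM, was prereduced with 400 uM NADPH (final) for 5 min at ~22 deg C, then incubated with compound 15 min before 400 uM selenite. A first-read NADPH fluorescence drop versus no-compound background flagged substrates.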
Coupling enz: coupling enzyme interference in Giardia aldolase counter-screen; actives 0.67% (n = 290,000); activity change, negative = inhibition, % at 58.2 µM, hits read low; coupling enzyme system counterscreen, AmpLite Red fluorescence; in the data active = activity change below about -30%
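Fluorescence at 525 nm excitation and 598 nm emission measured inhibition of the coupled detection system without aldolase. Compounds (at 57.5 uM final) were preincubated 10 min at room temperature with coupling enzyme reagent before a 20 min substrate/AmpLite Red step.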
Numbers stand for hits; - = inactive; ? = inconclusive; . = no result shown; ! = not confirmed by another sample; [ ] = another dose, or the depositor's remark. The list is not random: actives were taken first. Their share in the collection is about 1.5%. Unless noted, calls follow the shape of the dose curve; as a rule, active = well fitted curve in the direction sought with a large enough effect; inconclusive = small, poorly fitted or top-dose-only effect, or another doubt; inactive = no such curve, though single readings can be large; an effect the other way counts as inactive or inconclusive.

SMILES	rTrxR1 inhibitor	GALK inhibitor	USP1-UAF1 inh	TrxR1 substrate	Coupling enz
O=c1cccccc1NCc1ccccc1	-	-	-	-	-39
Cn1ccc(-c2ccccc2)n1	-	-	-	-	-
CCCC(O)(CCN1CCCCC1)c1ccc(OCC)cc1 (stereo not given)	50.1µM	-	-	-	-
Cc1ccc2nc(/C=C/c3ccc(N(C)C)cc3)ccc2c1	-	.	.	-	.
CC(C)C1Nc2ccc(S(N)(=O)=O)cc2C2C=CCC21 (stereo not given)	?	-	-	-	-
O=C(Nc1ccccc1SC(=O)c1ccccc1)c1ccccc1	.	.	-	.	.
Cc1snc(S(=O)(=O)/C(C#N)=N/Nc2cccc(C(F)(F)F)c2)c1C#N	-	28µM	-	-	-
COc1ccccc1CNc1ncnc2ccc(-c3ccccc3C#N)cc12	.	.	.	.	-
Cc1ccc(F)c(C2C3C=CCCC3(C)C(=O)N2Cc2ccccc2)c1 (stereo not given)	-	.	.	-	-
CCOc1ccc2c(c1)nc(SCC(=O)c1ccc(Br)s1)n2C	25µM	-	-	-	-
NC(=O)CSc1nnc(-c2cccs2)n1Cc1ccco1	?	-	-	-	-
O/N=C(/C[n+]1ccsc1)c1ccc(I)cc1	-	.	.	-	.
COc1ccc(OC)c(/C=C2\Cc3ccccc3C2=O)c1	-	.	.	-	.
COc1ccc(/C=N/Nc2nnc(C)n2N)cc1OC	-	-	?	-	-40.2
O=C1C=CC(=O)c2c(O)c(N3CCN(CCOCCO)CC3)c(Br)c(O)c21	?	.	2µM	?	.
O=C(CCN1C(=O)c2ccccc2C1=O)Nc1sc2c(c1C(=O)NCc1ccco1)CCCC2	20µM	-	-	-	-
CCCC[C@]12Cc3ccccc3C(O1)c1c(cc(-c3ccccc3)oc1=O)O2	.	.	.	.	-31.5
O=C(O)CSc1cc(NS(=O)(=O)c2ccc(Br)cc2)c2ccccc2c1O	?	-	35.5µM	-	-43.6
c1cc2c3c(c1)CCC[N+]3(C1CCCCC1)CCC2	-	.	.	-	.
COC(=O)c1ccc(-c2nc3cc(Cl)c(N)cc3s2)cc1	-	-	?	-	-32
CCCN1CNc2c(c(=O)[nH]c(=S)n2CCc2ccc(OC)cc2OC)C1	-	.	.	-	.
CCOC(=O)N1CCC(NC(=O)c2oc3c(c2C)-c2[nH]ncc2CC3)CC1	-	-	-	-	-41
O=C1C(=Cc2ccco2)CCCC1=Cc1ccco1	44.7µM	.	-	?	.
CCN(CC)S(=O)(=O)c1cccc(C(=O)N/N=C/c2cc(OC)c(O)c(OC)c2)c1	-	-	-	-	-
NCCCN(Cc1ccccc1)c1ccc(Br)cn1	-	.	.	-	.
SMILES	rTrxR1 inhibitor	GALK inhibitor	USP1-UAF1 inh	TrxR1 substrate	Coupling enz
O=C1c2ccccc2NC(c2cc(Br)c3c(c2)OCO3)N1Cc1ccco1 (stereo not given)	-	.	.	-	.
COC1=C2C[C@@H](C)C[C@H](OC)[C@H](O)[C@@H](C)/C=C(\C)[C@H](OC(N)=O)[C@@H](OC)/C=C\C=C(/C)C(=O)NC(=CC1=O)C2=O	.	.	.	.	-65.0
CCN(c1ccc(C)cc1)S(=O)(=O)c1nnc(NC(=O)c2ccco2)s1	56.2µM	-	-	-	-
Cc1ccc2c(C)ccnc2c1	-	.	.	-	.
CC1CCC/C=C/C(=O)c2c(O)cc(O)cc2CC(=O)O1 (stereo not given)	11µM	-	-	-	-
CC[C@]1(c2ccccc2)C(=O)N(C(=O)OC)N1C(=O)OC	?	.	-	-	-
N#Cc1ccccc1NCc1ccccc1	-	-	-	-	-
N#Cc1cc(-c2ccccc2)nn1-c1ccccc1	?	-	-	-	-41.0
CCOC(=O)c1ccc(NC(=O)Cn2ncc(Cl)c(Cl)c2=O)cc1	?	-	-	-	-
O=C(Cc1ccc(OCCc2ccccc2)cc1)NO	-	.	.	-[0.0914 µM]	.
CCCn1nc([N+](=O)[O-])c(C(C#N)c2nc3ccccc3s2)c(Cl)c1=O (stereo not given)	1.6µM	-	?	-	-
CC(/C=C/c1ccco1)=N\NC(=O)c1cc(C)[nH]n1	16µM	-	-	-	-
CN(C)c1ccc(C2C=Cc3ccccc32)c2ccccc12 (stereo not given)	-	.	.	-	.
CC(C)c1ccc(Nc2c(-c3ccccc3O)nc3cnccn23)cc1	-	.	-	-	.
Cc1ccc(/C=C/C(=O)N2CCN(S(=O)(=O)c3c(C)c(C)cc(C)c3C)CC2)o1	-	-	-	-[11.4 µM]	-
COc1ccc(/C(=C\C(=O)O)c2nccc3cc(OC)c(OC)cc23)cc1OC	.	.	.	.	-
CCN(CCCN(C)C)c1ccc(/C=C/c2ccnc3ccccc23)cc1	?	.	.	-	.
Cc1ccc(S(=O)(=O)C(NC(=O)c2ccccc2)=C(Cl)Cl)cc1	-	.	-	-	.
CN(C)CC1CC/C(=C\c2ccc(O)cc2)C1=O (stereo not given)	0.71µM	.	-	-	.
Cc1cc2c(cc1C)C(=O)C(Br)=C(N)C2=O	50µM	.	-	-	.
CCN1C(=O)/C(=C/C=C2/SCCN2C)SC1=S	-	.	25.1µM	-	-
CCOc1nc(C#N)nc(N2CCOCC2)n1	-	.	.	-	.
CN=C1C([N+](=O)[O-])=CC=C2C1=NC1(CCCCC1)N2O	-	-	-	-	-45
O=C1C=CC(=O)c2c(O)c(N3CCN(CCO)CC3)c(Cl)c(O)c21	-	.	2.82µM	56.2µM	.
COc1ccc(-n2nnnc2S(=O)(=O)Cc2ccc(C(=O)O)cc2)cc1	16µM	-	-	-	-
SMILES	rTrxR1 inhibitor	GALK inhibitor	USP1-UAF1 inh	TrxR1 substrate	Coupling enz
Cc1ccc(/C=C/C(=O)N2CCN(S(=O)(=O)c3ccc(C)c(C)c3)CC2)o1	18µM	-	-	-	-
COc1ccc(N2C(=O)CC(NCC#N)C2=O)cc1 (stereo not given)	32µM	-	-	-	-
Ic1ccc(Nc2nc(NCCN3CCOCC3)nc(N3CCCC3)n2)cc1	-	.	.	-	.
CCCCCCCC/C=C\CCCCCCCC(=O)NCCc1ccc(O)c(O)c1	27µM!	.	-	?	-
Cn1c2c(c(=O)n(C)c1=O)C1(C(=O)Nc3ccccc31)C(C#N)=C(N)O2 (stereo not given)	-	-	-	-	-54.2
C[C@@H]1Cc2c(O)c(O)cc(O)c2C(=O)O1	?	-	-	-	-
O=C(COc1ccccc1C(=O)Nc1ccccc1)Nc1ccc2ccccc2c1	-	.	.	-	.
C=CS(=O)(=O)c1c2cc(OC)ccc2nc2ccc(OC)cc12	1.26µM	.	?	-	.
CC(=O)NCCCN(Cc1ccc(Cl)c(Cl)c1)c1ccc(Br)cn1	-	.	.	-	.
CN(C)CCNc1nccc(N2CCN(C)CC2)n1	-	.	.	-	.
CC(C)(C)n1ncc2c(=O)n(Cc3ccc(F)c(C(F)(F)F)c3)cnc21	-	.	.	-	.
Cc1ccc(-n2ncc(Br)c(Br)c2=O)cc1	10µM	-	-	-	-
